From PubChem
Hits are enriched below; roughly 9.5% of the tested compounds scored in any of these assays.
NS1 function inh: qHTS Assay for Inhibitors of Influenza NS1 Protein Function; Potency, µM (highest dose often 46.1 µM); 270,000 tested, 0.4% active; AID 2326, 2010; note: actives are rising curves; nearly all actives have a fitted effect of over 50% in size
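OD600 was taken as the measure of yeast growth restored by compound in an NS1-expressing S. cerevisiae strain. Cells had been washed out of glucose medium and diluted 1:100 into galactose -URA medium, pH 6.0.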
Pf growth 96h: Primary qHTS for delayed death inhibitors of the malarial parasite plastid, 96 hour incubation | 320,000 tested, 6.9% active | Potency, µM (doses to about 28.7 µM), hits mostly inhibitors | P. falciparum luciferase reporter growth, 96 h; active = well fitted inhibition curve with a large enough effect; inconclusive = small, poorly fitted or top-dose-only effect, or another doubt; inactive = no such curve, though single readings can be large or run the other way
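Plates of compound plus infected erythrocytes (2% hematocrit, 0.05% parasitemia final) incubate 96 hours, 37 C, 5% CO2. Detection reagent added; reduced luminescence from the parasites' luciferase reporter flags inhibition.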
Pf growth 48h: Primary qHTS for delayed death inhibitors of the malarial parasite plastid, 48 hour incubation | 310,000 tested, 5.9% active | P. falciparum luciferase growth in erythrocytes, 48 h | Potency, µM (doses to about 28.7 µM), actives largely listed as inhibitors; active = well fitted inhibition curve with a large enough effect; inconclusive = small, poorly fitted or top-dose-only effect, or another doubt; inactive = no such curve, though single readings can be large or run the other way
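Compounds are pin-transferred into medium, infected erythrocytes (2% hematocrit, 0.1% parasitemia final) are added, and plates sit one parasite generation at 37 C in 5% CO2. Detection reagent is then added and luminescence measured.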
RE007 growth inh: qHTS Assay for Inhibitors of the HIV-1 protein Vpr | S. pombe RE007 Vpr strain, BacTiter-Glo ATP luminescence, 24 h | Potency, µM (series often up to 92.2 µM), actives largely listed as inhibitors | 360,000 tested, 0.21% active; active = well fitted falling curve with a large enough effect; inconclusive = small, poorly fitted or top-dose-only effect; inactive = no such curve, though single readings can be large or run the other way; note: nearly all actives have a fitted effect of over 50% in size
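Fission yeast strain RE007, carrying one chromosomally integrated HIV-1 vpr copy, was seeded at OD 0.01 in PMG+AL medium with 23 nL pinned compound. After 24 h at 30 °C and 99% humidity, viability was read by BacTiter-Glo luminescence.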
SARS PLpro yeast: qHTS of Yeast-based Assay for SARS-CoV PLP. 330,000 tested, 0.19% active. S. cerevisiae expressing SARS-CoV PLpro, growth rescue. AID 485353, 2010. Potency, µM (series often up to 32.9 µM), most hits filed as activators; note: nearly all actives have a fitted effect of over 55% in size
Hits are given with their value; 0 = inactive; ? = inconclusive; - = no result shown; ! = not confirmed by another sample; [ ] = dose if it differs, or a comment. Unless noted, calls come from the whole dose curve.

SMILES	NS1 function inh	Pf growth 96h	Pf growth 48h	RE007 growth inh	SARS PLpro yeast
CCOC(=O)c1c(C)n(C)c2ccc(OCC(O)CN(CC)CC)cc12 (stereo unspecified)	0	5.9µM	-	0	0
CN(Cc1ccccc1)C(=O)c1[nH]cnc1C(=O)Nc1cccc(Cl)c1	-	?	0	0	0
COc1cccc(CC2(CO)CCCN(Cc3ccccc3Cl)C2)c1 (stereo unspecified)	0	10.4µM	0	0	0
CC1Sc2ccc(C(=O)Nc3ccccc3OC(F)F)cc2NC1=O (stereo unspecified)	-	0	0	0	0
COc1ccc(C(CNC(=O)c2cccc(S(=O)(=O)Nc3ccccc3OC)c2)N2CCCC2)cc1 (stereo unspecified)	-	13µM	?	0	0
CC(C)OCCCN1CN(S(=O)(=O)c2cccc(Cl)c2)c2nc3ccccc3nc21	0	9.3µM	?	0	0
COc1ccccc1-c1nn2c(C3COc4ccccc4O3)nnc2s1 (stereo unspecified)	0	3.7µM	0	0[3.69 µM]	0
COC(=O)[C@@]12CCCCN1[C@H](c1ccc(-c3ccc(F)cc3)c(OC)c1)[C@H]1C(=O)N(C)C(=O)[C@H]12	-	-	-	0	0
O=C(CCc1nc2ccccc2[nH]c1=O)N/N=C/c1ccccc1	0	?	0	0	0
CCOc1ccc(NC(=O)CSc2nnc(Cn3cnc4ccccc43)n2C)cc1	0	2.3µM	0	0	0
COc1cc2c(cc1NC(=O)CN(C)Cc1nc3ccccc3c(=O)[nH]1)oc1ccccc12	0	?	5.2µM	0	0
COC(=O)c1c(C(=O)OC)c(-c2ccc(OC)cc2)n2c1CS(=O)(=O)C2	0	?	?	0	0
Cc1cc(NC(=O)C2CC=CCC2C(=O)O)ccc1NC(=O)c1ccccc1 (stereo unspecified)	0	9.28µM	?	0	0
Cc1ccc(C(=O)N/C(=C/c2cccs2)C(=O)NCc2ccco2)cc1	0	0.52µM	0	0	0
CCCN(CCC)C(C(=O)Nc1cccc(OC)c1)c1ccccc1 (stereo unspecified)	0	13.1µM	?	0	0
CCn1c(CC(=O)Nc2ccccc2Cl)nnc1SCC(=O)NC1CCCC1	0	0	0	0	0
CCCn1c(N)c(N(CCOC)C(=O)COC(=O)COc2c(C)cc(C)cc2C)c(=O)[nH]c1=O	-	-	-	0	-
COc1cc(NC(=O)c2cccc(S(=O)(=O)N3CCCCC3)c2)cc(OC)c1OC	-	-	-	0	0
O=S1(=O)c2ccc(Br)cc2N2CCC[C@@H]2CN1Cc1ccccc1	-	-	-	0	0
O=[N+]([O-])c1ccc(O)c(/C=N/Nc2nc3ccccc3[nH]2)c1	0	0	2.3µM	0	11µM
CC1=C([N+](=O)[O-])C(c2ccc(Cl)cc2)NC(=O)N1 (stereo unspecified)	0	?	0	0	0
Cc1nnc2n(Cc3ccccc3)c(=O)c3c4c(sc3n12)CN(Cc1ccccc1)CC4	0	0	?	-	0
COCCNC(=O)/C(C#N)=C/c1ccc(C)o1	0	0	0	0	0
COc1ccc(CNC(=O)C[C@H]2C[C@H](C(=O)N3CCCCC3)[C@@]3(C)c4[nH]c5cc(CCC(=O)N(C)C)ccc5c4CCN3C2=O)cc1OC	-	-	-	0	0
COc1ccc(N(CC(=O)NC2CC3CCC2C3)S(=O)(=O)c2ccc(C)cc2)cc1Cl (stereo unspecified)	-	-	-	0	-
SMILES	NS1 function inh	Pf growth 96h	Pf growth 48h	RE007 growth inh	SARS PLpro yeast
O=C(O)c1ccc(/C=N/Nc2nc3ccccc3[nH]2)cc1	0	0	0	0	0
O=C(CCc1nnc(CCCc2ccccc2)o1)NCCc1ccccc1	0	0	0	0	0
CC[N+]1(C)CCC(O)(c2ccc(OC)cc2)C(C(=O)c2ccc(OC)cc2)C1 (stereo unspecified)	-	-	-	40µM	-
COc1ccccc1C(=O)Nc1ccc(S(=O)(=O)Nc2nccs2)cc1	0	0	0	0	0
CCCC1(C(=O)OCC)NC(c2ccco2)C2C(=O)N(C)C(=O)C21 (stereo unspecified)	-	?	0	0	0
CCOc1ccc(CN(C)C(=O)c2cccc(S(=O)(=O)N3CCCC3)c2)cc1OC	-	0	0	0	0
O=C(O/N=C(\c1ccccc1)c1ccccn1)c1cccc2ccccc12	0	9.3µM	0	0	0
Cc1ccc(-c2nc3ccccc3n2C)o1	0	0	-	40µM	0
Cc1ccc(-n2nc3c(c2NC(=O)c2ccc4c(c2)OCO4)CS(=O)C3)c(C)c1 (stereo unspecified)	-	0	0	0	0
CCOCCOC(=O)c1[nH]c2c(c1C)C(=O)CC(c1ccc(N(C)C)cc1)C2 (stereo unspecified)	0	0	?	0	0
COc1cc(Cc2cnc(N)nc2N)cc(OC)c1OC	0	2.1µM!	1.5µM	0[18.4 µM]	0
CC(/C=C/c1ccc(Cl)o1)=C\C(=O)O	0	1.5µM	0	0	0
OC[C@@H]1CN(CCN2CCOCC2)C[C@H](n2cnc3c(Nc4ccccc4)ncnc32)O1	-	-	-	0	-
COC(=O)c1ccc(NC(=O)CN2C(=O)CC(C)S(=O)(=O)c3ccccc32)cc1 (stereo unspecified)	0	?	0	0	-
CCN(Cc1nc2ccccc2c(=O)[nH]1)C(=O)c1ccc(C)c(NC(=O)c2ccco2)c1	-	13µM	0	0	0
COc1ccc(N)cc1NC(=O)CN1CCCC1	0	0.12µM	0	0	0
CS(=O)(=O)N1CCc2cc(-c3csc(NC(=O)C(c4ccccc4)c4ccccc4)n3)ccc21	0	-	13µM	0	0
C[C@@H]1O[C@@H](O[C@@H]2[C@@H](O)[C@H](OCCc3ccc(O)c(O)c3)O[C@H](CO)[C@H]2OC(=O)/C=C/c2ccc(O)c(O)c2)[C@H](O)[C@H](O)[C@H]1O	-	-	-	0	0
Cc1ccc(-n2nnnc2SC(C)C(=O)Nc2ccccc2-c2ccccc2)cc1 (stereo unspecified)	0	9.3µM	?	0	?
O=C(COC(=O)Cc1ccc(Cl)c(Cl)c1)NCCc1ccccc1	-	-	-	0	-
COC(=O)C1=C(CS(=O)(=O)c2cc(OC)ccc2OC)NC(=O)NC1c1ccc(O)c(OC)c1 (stereo unspecified)	0	10µM	0	0	0
CCC1=C(OC(=O)N(CC)CC)N2C(=O)OC(=NCC(=O)OC)[C@]2(C)[C@H]2C1=CC[C@H]1C(=O)NC(=O)[C@H]12	0	0	?	0	0
CCCCCCNC1=NCCS1	-	0	?	0	0
CCCC(=O)Nc1nc(C)c(-c2csc(Nc3ccccc3OC)n2)s1	0	13µM	?	0	?
COc1cccc(C=NNc2nnc(NN=Cc3cccc(OC)c3OC)c3ccccc23)c1OC	-	-	-	0	-
CCCS(=O)(=O)NC(=O)C1(C)CCN(C(=O)c2ccc(C(F)(F)F)nc2C)C1 (stereo unspecified)	-	-	-	0	-
O=C(Cc1cccs1)N1CCCC(c2nc3c(nnn3Cc3cccc(Cl)c3)c(=O)[nH]2)C1 (stereo unspecified)	0	0	8.28µM	0	?
CCCOC(=O)c1ccc(-c2c(C)noc2-c2ccc(OC)cc2O)o1	0	-	0.738µM	0	0
